Sampled rows, rich in hits. Any-hit rate of the full collection: about 12%.
CHX counter-1 – counter-screen hit for Shiga toxin inhibitors, cycloheximide; cell reporter, cycloheximide protein synthesis inhibition counterscreen; max response, %; actives 12% (n = 300,000); in the data active = max response mostly above about 13%, no sharp cut-off; inactive = mostly below about 14%; also: read at 38.3 µM for the half of the compounds with a filed dose
FMDV inh – foot and mouth disease virus antiviral activity; Potency, µM (highest dose often 57.9 µM), actives largely listed as inhibitors; AID 1159524; actives 1.2% (n = 410,000); FMDV antiviral cell-based qHTS; calls by dose curve; tested in HEK293T cells; also: read-out not given here; nearly all actives have a fitted effect of over 45% in size
Sm TGR block – inhibitors of Schistosoma mansoni thioredoxin glutathione reductase; Q962Y6; purified TGR, DTNB reduction, TNB absorbance 405 nm; Potency, µM (series often up to 114 µM), usual class: inhibitors; actives 3% (n = 360,000); AID 485364; active = well fitted inhibition curve with a large enough effect; inconclusive = small, poorly fitted or top-dose-only effect; inactive = no such curve, though single readings can be large or run the other way; also: nearly all actives have a fitted effect of over 60% in size
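First, TGR (20 nM dispensed) and NADPH were mixed with compound. Second, a 15 min room-temperature incubation followed. Third, further NADPH and then DTNB were added to start the reaction. Finally, TNB absorbance was monitored kinetically.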
Shiga inhibitor – inhibitors of Shiga toxin in Vero cells. Vero cells, Shiga toxin protein synthesis inhibition reporter. inhibition, % at 38.7 µM. AID 2315. actives 9.2% (n = 290,000); in the data active = inhibition mostly above about 28%, no sharp cut-off; inactive = mostly below about 43%
CHX counter-2 – protein synthesis counter-screen activity for Shiga toxin hits | shares compounds with Shiga inhibitor | actives 3% (n = 510) | Cycloheximide counterscreen, protein synthesis reporter, Shiga toxin assay | AID 2318 | Potency, µM (doses to about 38.3 µM), most hits filed as activators; calls by dose curve
Of the large screens only hits and unclear results are named; the others gave an inactive call (follow-up assays come after a bar, where shown); ! = repeats disagree.

O=C(NC1CCCC1)C1=COCCO1	none
Cc1cccc(C)c1OCCn1c(CCNC(=O)C2CCCCC2)nc2ccccc21	none
Cc1cccc(N2CCN(C(=O)c3cnn(-c4ccc(F)cc4F)c3C3CCN(C(=O)OC(C)(C)C)CC3)CC2)c1C	none (no result: CHX counter-1, Shiga inhibitor)
CC(C)c1ccc(N2C(=O)CSC23C(=O)N(C)c2ccccc23)cc1 (centres undefined)	none (no result: CHX counter-1, Shiga inhibitor)
O=C(/C=C/c1ccc(Cl)cc1)N1CCN(Cc2ccccc2)CC1	Shiga inhibitor 25 | CHX counter-2 inactive
COc1cccc(OCc2nc3ccccc3n2C)c1	none (no result: CHX counter-1, Shiga inhibitor)
CC(c1ccco1)N(C(=O)c1cc(Cl)cc(Cl)c1)c1ccccn1 (centres undefined)	Shiga inhibitor 24 | CHX counter-2 inactive
O=C(Cn1cnc2cc([N+](=O)[O-])ccc2c1=O)NCc1ccc(Cl)cc1	Shiga inhibitor 47 (no result: Sm TGR block) | CHX counter-2 inactive
CN(C)CCNC(=O)c1ccc(-n2c(-c3ccccc3)cc3c2CCCC3)cc1	none (no result: CHX counter-1, Shiga inhibitor)
CN=C(c1ccco1)n1c(=S)nc(-c2ccco2)n(C)c1=S	none
O=C(c1ccccn1)c1ccc2ccccc2n1	Shiga inhibitor 56 | CHX counter-2 inactive
Cc1ccccc1S(=O)(=O)Nc1ncnc2ccccc12	Shiga inhibitor 33 | CHX counter-2 inactive
COc1ccc(N/C=C/C(=O)c2ccc(C)cc2)c([N+](=O)[O-])c1	none (no result: CHX counter-1, Sm TGR block, Shiga inhibitor)
O=c1[nH][nH]c(-c2ccccc2O)c1C(C[N+](=O)[O-])c1ccc(Cl)cc1Cl (centres undefined)	none
CN(C(=O)c1ccc2c(=O)n3c(nc2c1)CCCCC3)c1ccccc1	Shiga inhibitor active | CHX counter-2 inactive
O=C(Nc1ccc(Cl)cc1)c1ccncc1	Shiga inhibitor 52 | CHX counter-2 inconclusive
O=C(Nc1cccnc1)c1cccs1	none
CC(O)(CS(=O)(=O)Cc1ccccc1)c1ccc(Cl)cc1 (centres undefined)	none
COc1ccc(CNc2nc(-c3cccc(NS(C)(=O)=O)c3)nc3ccccc23)c(OC)c1	none (no result: CHX counter-1, Sm TGR block, Shiga inhibitor)
CC(C)c1ccc(NC(=O)N2CCCC2C(=O)Nc2ccc(-n3cnnn3)cc2)cc1 (centres undefined)	Shiga inhibitor 29 (no result: Sm TGR block) | CHX counter-2 inactive
N#Cc1cc2c(nc1SCC(=O)Nc1cc(Cl)ccc1Cl)C1CCN2CC1	FMDV inh inconclusive, Shiga inhibitor 48 | CHX counter-2 inconclusive
CC(=O)c1ccc(N2CCN(S(=O)(=O)c3ccc4c(c3)CC(C)N4C(C)=O)CC2)cc1 (centres undefined)	FMDV inh inconclusive, Shiga inhibitor 34 | CHX counter-2 inactive
CCC(C)(O)c1[nH]c2ccc(C(F)(F)F)cc2c1C (centres undefined)	Shiga inhibitor 18 | CHX counter-2 inactive
O=C(COC(=O)c1cncc(Br)c1)Nc1nc(-c2ccc(F)cc2)cs1	Shiga inhibitor 27 | CHX counter-2 inconclusive
Cc1ccc(NC(=O)c2oc3ccc(S(=O)(=O)N4CCCCC4)cc3c2C)c(C)c1	FMDV inh inconclusive (no result: CHX counter-1, Shiga inhibitor)
O=C(CSc1ncc(-c2ccccc2)nn1)NCc1ccco1	Sm TGR block inconclusive (no result: FMDV inh)
O=C(CN1C(=O)CCc2cc(S(=O)(=O)N3CCOCC3)ccc21)NCc1ccccc1Cl	none (no result: CHX counter-1, Shiga inhibitor)
CCCCn1c(SCC(=O)c2ccccc2)nc2c1c(=O)[nH]c(=O)n2C	FMDV inh inconclusive, Shiga inhibitor 16 | CHX counter-2 inactive
N#Cc1ccc(S(=O)(=O)N2CCN(S(=O)(=O)c3ccc4c(c3)OCCO4)CC2)cc1	none (no result: FMDV inh, Sm TGR block)
COc1ccc(N2CCN(Cc3csc(C)c3-c3ccc(C)cc3)CC2)cc1	FMDV inh inconclusive, Shiga inhibitor 40 | CHX counter-2 inactive
CCn1cc(C(=O)N2CCN(c3ccc(F)cc3)CC2)c(=O)c2cc(S(=O)(=O)N3CCOCC3)ccc21	none (no result: CHX counter-1, Shiga inhibitor)
O=C(COc1ccccc1Cl)N(Cc1ccco1)Cc1ccco1	none (no result: CHX counter-1, Shiga inhibitor)
COC(=O)c1ccc(Cl)cc1NC(=O)Nc1nnc(N2CCCC2)s1	none (no result: CHX counter-1, Shiga inhibitor)
Cc1ccc(Nc2cc(C)nn2-c2nc(C)cc(C)n2)cc1	none
Cc1noc(C)c1C(=O)N1CCC2(CCCN(C(=O)Nc3ccccc3)C2)CC1	none (no result: CHX counter-1, Sm TGR block, Shiga inhibitor)
Cc1nn(-c2ccc(N3CCCCC3)nn2)c(C)c1CCC(=O)NCc1ccc(Cl)cc1	none (no result: CHX counter-1, Shiga inhibitor)
Cc1sc(NC(=O)COc2cccc(-n3cnnn3)c2)c(C#N)c1C	Shiga inhibitor 75 | CHX counter-2 inactive
COC(=O)c1ccc(-c2noc(CN(C)Cc3ccncc3C)n2)cc1	Shiga inhibitor 40 | CHX counter-2 inactive
O=c1cnn(Cc2ccc(F)cc2)c2ccccc12	none
CCOC(=O)Nc1ccc2c(c1)Nc1ccccc1S2	FMDV inh inconclusive, Shiga inhibitor 31 | CHX counter-2 inactive
C=C1C(O)C2OC3(CCC(/C=C/C(C)C4CC(C)=CC5(OC(CC(C)(O)C(=O)O)CCC5O)O4)O3)CCC2OC1C(O)CC(C)C1OC2(CCCCO2)CCC1C (centres undefined)	Shiga inhibitor active (no result: FMDV inh, Sm TGR block) | CHX counter-2 inactive
COc1ccc2c(c1)O[C@H](c1ccc3c(c1)OCO3)[C@@H](OC(=O)Nc1cc(OC)c(OC)c(OC)c1)C2=O	none (no result: FMDV inh)
N#C/C=C1/NC(=O)c2ccccc2S1	Shiga inhibitor 71 | CHX counter-2 inactive
COc1cccc(CNC(=O)c2ccc(C)c(NC3=NC4CS(=O)(=O)CC4S3)c2)c1 (centres undefined)	Shiga inhibitor 11 | CHX counter-2 inactive
CN(C)CCNC(=O)c1ccc2nc(CCc3ccccc3)oc2c1	none (no result: CHX counter-1, Shiga inhibitor)
O=C(COC(=O)Cc1ccc(Br)cc1)NC1CCCC1	none (no result: CHX counter-1, Sm TGR block, Shiga inhibitor)
C=CCn1c(C)nnc1SCC(=O)c1[nH]c(C)c(C(C)=O)c1C	none
O=C(c1ccc([N+](=O)[O-])cc1)N1CCc2ccccc2C1	Shiga inhibitor 26 | CHX counter-2 inactive
O=C(Nc1cccc(-c2csc(Nc3ccc(Cl)cc3)n2)c1)c1ccccc1	Shiga inhibitor 29 | CHX counter-2 inconclusive
COc1ccc(C(=O)c2oc3ccccc3c2NC(=O)c2nc(SC)ncc2Cl)cc1Cl	none (no result: CHX counter-1, Shiga inhibitor)
O=C(NCC(=O)N1CCN(c2ccccn2)CC1)c1ccc(Br)o1	Shiga inhibitor 36 | CHX counter-2 inactive
O=C(N/N=C/c1ccc(Cl)s1)C(O)c1ccccc1 (centres undefined)	none
COc1ccc(-n2ccc(-c3sc(NCc4cc(OC)c5c(c4)OCO5)nc3C)n2)cc1	none (no result: CHX counter-1, Sm TGR block, Shiga inhibitor)
COc1ccc(C(=O)Nc2cccc(C(=O)N3CCN(C)CC3)c2)cc1	Shiga inhibitor 37 | CHX counter-2 inactive
O=c1c2sc3ccccc3c2n(Cc2cccc(C(F)(F)F)c2)c(=O)n1-c1ccccc1	none (no result: CHX counter-1, Shiga inhibitor)
O=C(Nc1ccncc1)c1ccc(F)cc1	none
CN1CCN(C(=O)CN(C)S(=O)(=O)c2ccc(F)cc2)CC1	Shiga inhibitor 38 | CHX counter-2 inactive
Cc1cccc(NC(=O)c2cc(S(=O)(=O)N3CCc4ccccc43)ccc2F)c1C	none (no result: CHX counter-1, Shiga inhibitor)
Cc1cc(C)cc(OCc2nc(-c3cccnc3)no2)c1	none

Screens deposited in PubChem BioAssay by National Center for Advancing Translational Sciences (NCATS).
